The text below walks through data of PubChem BioAssay (NCATS).

Inconclusive results are not listed. A call without a number means that no potency is given here. Calls of active or inactive are those of the source. Calls come from the whole dose curve; as a rule, active = well fitted cell-killing curve with a large enough effect; inconclusive = small, poorly fitted or top-dose-only effect; inactive = flat fitted curve, though single readings scatter. Numbered stars: 1 amine (or outer) side, 2 acyl side, 3 side chain; on linkers, the order of the positions; unused ones are H or OH. Square brackets hold non-standard residues; d marks the D form. Peptide text beside a SMILES is read from it. * marks the point of attachment. X1 = CCCCCCCCCC(=O)[C@H](C(=O)[*:2])[C@@H]1CNC(=O)[C@@H](N[*:1])CS1; Octanoyl = CCCCCCCC(=O)*
Potency is the fitted concentration of half-maximal effect.

The nature of the test: OV-KATE Cancer Cell Toxicity qHTS against the NCATS CANVASS Library (AID 1347345). The settings on record: OV-KATE cells viability, CellTiter-Glo luminescence, 72 h; series mostly up to 38.3 µM. From the text: Natural products and their derivatives continue to be wellsprings of nascent therapeutic potential. However, many laboratories have limited resources for biological evaluation, leaving their previously isolated or synthesized compounds largely or completely untested. To address this issue, the Canvass library of natural products was assembled (https://tripod.nih.gov/canvass), in collaboration with academic and industry researchers, for quantitative high-throughput screening (qHTS) across a diverse set of cell-based and biochemical assays. The pure (>85% purity by liquid chromatography/mass spectrometry [LC/MS]) Canvass library of 346 natural products were submitted by 45 academic laboratories and companies around the world. We collected pure natural products to circumvent deconvolution and structure elucidation due to time and resource limitations. The library was formatted into 1536-well plates and evaluated in 50 qHTS (in an 11-pnt concentration series) bioassays with broad scope of disease-relevant mechanisms. The resulting data set from 50 different assays was then systematically analyzed to identify overall trends and specific natural products with interesting biological activities. Reported herein are the results of each individual qHTS and their corresponding assay protocol. National Center for Advancing Translational Sciences (NCATS), Rockville, MD National Institute of Health (NIH), Bethesda, Maryland
Cancer Cell Toxicity protocol for cell lines COV-362, OV-KATE, OV-SAHO, UWB1.289, UWB1.289-WTBRCA1, HEK-293, HPAF-II, Panc-1005, SW1088, or U-118MG. 1. In a 1536 well, white solid bottom tissue culture plates (Corning 7494), corresponding cells (COV-362, OV-KATE, OV-SAHO, UWB1.289, UWB1.289-WTBRCA1, HEK-293, HPAF-II, Panc-1005, SW1088, or U-118MG) were dispensed in each well at a final concentration of 1000 cells / well (6uL volume) using the Multidrop Combi (Thermo Fisher Scientific) dispenser. 2. The plates were incubated for 4 hours at 37 degrees C/5% CO2/95% Rh. 3. Compounds were pin transferred (~23nL volume) via Wako Pin-tool (Wako Automation, Richmond VA) equipped with a 1536 pin head. The assay plates were treated with compounds in an 11-pnt concentration series with a final concentration range of […] to 85uM. 4. Bortezomib was used as a single dose control (0.5mM column 4, rows 1 - 32) at a final concentration of 1.9uM and as a 16pnt titration (1mM; 1:2 dilution; 16-points; n = 2; column 3, rows 1 - 32) with final concentration range of 0.1nM - 3.8uM. 5. The assay plates were incubated for 72 hours at 37 degrees C/5% CO2/95% Rh. 6. 3uL CellTiter-Glo detection reagent was then added to the plates (columns 2 - 48, rows 1 - 32) and incubated at room temperature for additional 15min. 7. Luminescence signal was acquired via the ViewLux plate reader (PerkinElmer) using a clear filter, 2 second exposure and 2x binning settings.
(Quantitative high-throughput screening tests each substance at several concentrations.)
Regarding `CCCCCCCCCC(=O)[C@@H]1C(=O)N[C@@H](CC(C)C)C(=O)N[C@H](C)C(=O)N2CCC[C@H]2C(=O)N[C@@H](C(C)C)C(=O)N[C@H]2CS[C@H]1CNC2=O` (cyclo(L[dA]PV[X1])), the Potency entry is “inactive”.

Turning to `O=Cc1ccc2n1C[C@@]1(C[C@H](O)[C@H](O)CO1)OC2`, the Potency result was “inactive”.

Regarding `CO[C@@H]1[C@H](O)[C@@H](C)O[C@@H](OC[C@H]2/C=C/C=C/C(=O)C(C)C[C@H](C)C(O[C@@H]3O[C@H](C)CC4(OC(=O)O[C@@H]4C)C3O)[C@@H](C)/C=C/C(=O)OC2C)[C@@H]1OC` (stereo not given in full), the Potency result is “inactive”.

In the case of `CO[C@@H]1[C@H](O)[C@@H](C)O[C@@H](OC[C@@H]2C(C)OC(=O)/C=C/[C@H](C)C(O[C@@H]3O[C@H](C)CC4(OC(=O)O[C@@H]4C)C3O)[C@@H](C)CC(C)C(=O)CC[C@H]3OC23)[C@@H]1OC` (stereo not given in full), the Potency entry was “inactive”.

`C/C(=C\[C@H](C)C(=O)CCCC1CC(=O)NC(=O)C1)C(O)[C@@H](C)[C@H](O)C/C=C/CC/C=C/C(=O)O` (stereo not given in full): the Potency result is “inactive”.

Take `O=C(O)[C@@]12CO[C@@]3(O)C4CCN(CC[C@H]31)[C@H]4c1c2[nH]c2ccccc12`: the Potency entry was “inactive”.

With `CC1C(=O)C23CCC1C[C@]21O[C@@H]2C(C)(C)C=CC(=O)[C@@]23COC1=O` (stereo not given in full), the Potency entry is “inactive”.

For the compound `O=C(O)CC1OCc2c(O)cccc21` (stereo not given), the Potency result was “inactive”.

`CC(C)=CCC/C(C)=C/Cc1c(O)c(CC=C(C)C)c(O)c2c(=O)c3cc(O)ccc3oc12`: the Potency is 2.36 µM (active).

In the case of `CN1C(=O)[C@]23SS[C@@]1(C)C(=O)N2[C@H]1Nc2ccccc2[C@]1(c1c[nH]c2ccccc12)[C@@H]3O`, the Potency was 1.06 µM (active).

On to `CCCCCCCCCCCCCCC[C@H](O)C[C@@H](O)C[C@@H](O)C[C@@H](O)C[C@@H](O)C[C@H]1CC=CC(=O)O1`, for which the Potency is 2.11 µM (active).

Regarding `CCCCCCCCCCCCCCCC(=O)OC/C=C(\C)CCCC(C)CC(C)C(C)C` (stereo not given), the Potency entry is “inactive”.

Turning to `O=C(O)Cc1c[nH]c2ccccc12`, the Potency entry was “inactive”.

Take `CC1=CC2=C[C@H](C)C[C@@]23OC(=C(C)C3=O)CC(C)(C)/C=C/C1=O`: the Potency was 0.838 µM (active).

Take `CC[C@@H]1C[C@@]2(CC)OC(=O)[C@@]3(CC)OC(=O)[C@@H]1[C@@H]23`: the Potency entry was “inactive”.

Regarding `CO[C@@H]1C[C@@H](C[C@H]2CC[C@H](C)[C@H]([C@@H](C)C(=O)O)O2)O[C@]2(O[C@](C)([C@H]3CC[C@@](C)([C@@H]4O[C@@H]([C@H]5O[C@](C)(O)[C@H](C)C[C@@H]5C)C[C@@H]4C)O3)C[C@H]2C)[C@@H]1C`, the Potency is 4.72 µM (active).

As for `COc1cc(O)c2c3c(c(O)cc(C)c13)C(=O)OC2`, the Potency entry was “inactive”.

On to `CN1CC[C@]2(c3cccc4c3N[C@@H]3N(C)CC[C@]43[C@@]34CCN(C)[C@@H]3Nc3c([C@]56CCN(C)[C@H]5Nc5ccccc56)cccc34)c3ccccc3N[C@H]12`, for which the Potency was 8.38 µM (active).

For the compound `C/C(=C\[C@H](C)C(=O)CCCC1CC(=O)NC(=O)C1)[C@@H]1OC(=O)/C=C/CC/C=C/C[C@@H](O)[C@@H]1C`, the Potency is 2.11 µM (active).

As to `C=C[C@]1(C)CC[C@@H]([C@H](C)C(=O)/C=C/C(C)C)O1`, the Potency entry was “inactive”.

Consider `CC1(C)[C@H](Br)CC[C@]23C[C@]4(C)C(=O)CC12C[C@H]34`, for which the Potency result was “inactive”.

As for `C=C(C)[C@@H]1CC[C@]2(C)CC[C@]3(C)[C@H](CC[C@@H]4[C@@]5(C)CC[C@H](O)C(C)(C)[C@@H]5CC[C@]43C)[C@@H]12`, the Potency entry is “inactive”.

In the case of `C=C(NC(=O)c1csc(-c2nc3c(cc2O)-c2nc(cs2)C(=O)NC(C(C)O)C(=O)N/C(=C(\C)O)c2nc(cs2)C(=O)NC2c4nc(cs4)C(=O)NC(COC(=O)c4c5c6c(cccc6n4O)COC(=O)[C@@H](OC4C[C@](C)(O)[C@H](N(C)C)[C@H](C)O4)C2OC5)c2nc-3cs2)n1)C(N)=O` (stereo not given in full), the Potency entry was “inactive”.

Take `C=CC(C)(C)C(=O)[C@@H](C)[C@@H]1CC[C@](C)(C=C)O1`: the Potency result was “inactive”.

Regarding `O=C(OC1Cc2c(O)cc(O)cc2OC1c1cc(O)c(O)c(O)c1)c1cc(O)c(O)c(O)c1` (stereo not given), the Potency result was “inactive”.

Regarding `O=C(O)[C@@]12COC3(O)C1CCN1CC[C@H]3[C@@H]1c1c2[nH]c2ccccc12`, the Potency entry was “inactive”.

Turning to `Oc1ccc([C@H]2Oc3ccc(/C=C/c4cc(O)cc(O)c4)cc3C2c2cc(O)cc(O)c2)cc1` (stereo not given in full), the Potency entry is “inactive”.

On to `CCCCCCCC(=O)N[C@@H](CC(C)C)C(=O)N[C@H](C=O)CCC(=O)O` (Octanoyl-Leu-Glu-aldehyde), for which the Potency entry was “inactive”.

For the compound `CC(C)=CCC[C@@H](C)[C@@H]1CC[C@@]2(C)C[C@H]3C(C)=CC(=O)[C@@H]3/C(C=O)=C\C[C@H]12`, the Potency is 9.41 µM (active).

For `C[C@@H]1O[C@@H](O[C@@H]2[C@@H](O)[C@H](O[C@@H]3[C@@H](O)[C@@H](O)C(O[C@H]4[C@H](OC(=O)[C@]56CCC(C)(C)C[C@H]5C5=CCC7[C@@]8(C)C[C@H](O)[C@H](O[C@@H]9C[C@H](CO)[C@@H](O)[C@H](O)[C@H]9O)[C@@](C)(CO)C8[C@H](O)C[C@@]7(C)[C@]5(C)CC6)OC[C@H](O)[C@@H]4O)O[C@H]3C)OC[C@H]2O)[C@H](O)[C@H](O)[C@H]1O` (stereo not given in full), the Potency result is “inactive”.

For the compound `C[C@@H]1C[C@H]2C[C@]3(CCCCN3C)[C@@H]3C[C@H]2[C@H](C1)N(C)C3`, the Potency entry is “inactive”.

On to `COc1c(O)cc2oc(-c3ccccc3)cc(=O)c2c1O`, for which the Potency result was “inactive”.

As to `C=C1[C@H]2CC[C@@]3(C=CC(=O)[C@@](C)(CCC(=O)Nc4c(O)ccc(C(=O)O)c4O)C3C2)[C@H]1O` (stereo not given in full), the Potency result is “inactive”.

Turning to `COc1ccc([C@@H]2c3cc(OC)c(OC)cc3C(=O)C(C)C2C)cc1OC` (stereo not given in full), the Potency result is “inactive”.

For `CCC1=C2CCCN3C(=O)O[C@H]([C@H]1OC(C)=O)[C@H]23`, the Potency result was “inactive”.

For `CC1=CC[C@@]2(C[C@@H]1O)[C@@H](C(=O)O)CC[C@H]2C(C)C`, the Potency entry is “inactive”.

`C=C1C[C@@]23C=CC(=O)[C@@](C)(CCC(=O)Nc4c(O)ccc(C(=O)O)c4O)C2C[C@@H]1C(O)C3` (stereo not given in full): the Potency result was “inactive”.

Take `C/C1=C/[C@@H](C)[C@H](O)C/C=C/CC/C=C/C(=O)O[C@@H]1[C@H](C)C(=O)/C=C/CC1CC(=O)NC(=O)C1`: the Potency was 18.8 µM (active).

For the compound `CC1(C)CC[C@]2(C(=O)O)CC[C@]3(C)C(=CC[C@@H]4[C@@]5(C)C[C@@H](O)[C@H](O)C(C)(C)[C@@H]5CC[C@]43C)[C@@H]2C1`, the Potency entry was “inactive”.

In the case of `C=C(C)C(=O)O[C@H]1C[C@H](C)[C@@H](OC(C)=O)CC[C@@]2(C)O[C@@H]2[C@H]2OC(=O)C(COC(C)=O)=C12`, the Potency is 4.2 µM (active).
